From ChEMBL document CHEMBL1201862, “PubChem BioAssay data set” (2004)
About 4,000 (6.9%) of roughly 58,000 sequences were called active. Rule as the data show it: active = GI50 up to about 1.1 µM and inactive = higher. The list is a sample of the results. Potency and affinity values are given separately.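 Interpolation was linear, between the two tested concentrations surrounding the appropriate level; five concentrations were tested over 48 hours in 96-well plates. GI50 is the concentration that inhibits growth by half.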

Tested on: KM12
Assay: NCI tumour cell line growth inhibition, 48 h

Row | Substance | GI50 [µM]
1 | [Bis(aminomethyl)pentamethylenesilane]dichloropaltinum(II), CHEMBL2146202 | 5.56
2 | [Bis(aminomethyl)tetramethylenesilane]dichloropaltinum(II), CHEMBL2146205 | 78
3 | mu-(1,7-nanodiamine-N,N')bis-(cis-aminedichloroplatimum (II)), CHEMBL2146215 | 97.1
4 | [Bis(aminomethyl)pentamethylenesilane]tetrachloropaltinum(IV), CHEMBL2146204 | 4.12
5 | [Bis(aminomethyl)ethylmethylsilane]tetrachloroplatinum(IV), CHEMBL2146192 | 3.89
6 | [Bis(aminomethyl)diethylsilane]tetrachloroplatinum(IV), CHEMBL2146203 | 8.85
7 | [Bis(aminomethyl)dimethylsilane]dichloroplatinum (II), CHEMBL2146201 | > 100
8 | CISPLATIN, CHEMBL11359 | 10
9 | [Bis(aminomethyl)dimethylsilane]tetrachloroplatinum(IV), CHEMBL2146190 | 18.1
10 | [Bis(aminomethyl)tetramethylenesilane]tetrachloropaltinum(IV), CHEMBL2146189 | 14.8
11 | cis-Bis[[(trimethylsilyl)methyl]amino]tetrachloroplatinum(IV), CHEMBL2146191 | 9.66
